Compound activity from PubChem.
Compounds with a hit are over-represented: about 11% of the library has one in this group of screens.
USP30 block = inhibitors of human USP30 deubiquitinase. Ubiquitin carboxyl-terminal hydrolase 30 (Homo sapiens), Q70CQ3. purified USP30, Ub-rhodamine cleavage fluorescence. inhibition, % at 25 µM. 47,000 compounds, 5.3% hits. AID 1645860, 2021
USP17 block = inhibitors of human USP17 deubiquitinase; Ubiquitin carboxyl-terminal hydrolase 17-like protein 5 (Homo sapiens), A8MUK1; purified USP17, Ub-rhodamine cleavage fluorescence, 3 h; inhibition, % at 50 µM; 47,000 compounds, 6.5% hits; AID 1645855, 2021
OTUD3 inh = inhibitors of human OTUD3 deubiquitinase. 47,000 compounds, 0.7% hits. purified OTUD3, Ub-rhodamine fluorescence, 2 h. inhibition, % at 25 µM. OTU domain-containing protein 3 (Homo sapiens), Q5T2D3
Target sequence (Q5T2D3 whole entry, looked up, the tested form may be a part): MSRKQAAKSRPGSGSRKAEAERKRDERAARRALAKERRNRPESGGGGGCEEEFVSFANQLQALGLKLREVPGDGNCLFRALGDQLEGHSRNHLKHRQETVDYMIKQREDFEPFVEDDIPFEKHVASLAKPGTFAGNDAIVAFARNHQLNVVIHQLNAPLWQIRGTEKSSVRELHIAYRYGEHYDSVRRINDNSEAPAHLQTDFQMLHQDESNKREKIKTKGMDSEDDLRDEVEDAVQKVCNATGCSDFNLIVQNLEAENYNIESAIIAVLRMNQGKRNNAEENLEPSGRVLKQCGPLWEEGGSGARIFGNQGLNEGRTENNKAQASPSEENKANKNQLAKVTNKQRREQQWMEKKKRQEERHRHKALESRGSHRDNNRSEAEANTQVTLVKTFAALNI
USP28 block = inhibitors of human USP28 deubiquitinase; Ubiquitin carboxyl-terminal hydrolase 28 (Homo sapiens), Q96RU2; AID 1645857, 2021; purified USP28, Ub-rhodamine cleavage fluorescence, 30 min; 47,000 compounds, 3% hits; inhibition, % at 25 µM
An asterisk follows results filed as active; x = not tested or not shown. Cut-off read from the data, not from the text of the source: active = inhibition above about 30%; inactive = the rest.

SMILES	USP30 block	USP17 block	OTUD3 inh	USP28 block
Cn1c(=O)c2c(-c3ccccc3)n(CCO)cc2n(C)c1=O	0	-19	0	-7
CN1CCN(c2nc(-c3ccc(Cl)cc3)nc3c2oc2ccccc23)CC1	-5	-5	-3	-2
O=S(=O)(c1ccc2c(c1)OCCCO2)N1CCN(Cc2nc3ccccc3s2)CC1	-49	-24	-8	-14
CC(C)=CCC[C@](C)(O)[C@H]1CC[C@]2(C)[C@@H]1CC[C@@H]1[C@@]3(C)CCC(=O)C(C)(C)[C@@H]3CC[C@]12C	23	15	9	9
O=C(Cn1c(=O)n(Cc2ccc(F)cc2)c(=O)c2ncccc21)Nc1ccccc1	65*	24	5	16
COc1cc(C(=O)Nc2ccc(-c3csc(C)n3)cc2)cc(OC)c1OC	-32	-9	-8	78*
CCN(CC)C(=O)C1C(=O)NC2(C)CC1c1ccccc1O2 (configuration not stated)	2	5	2	5
COc1cc(C(=O)NCCSc2c(-c3ccc(F)cc3)[nH]c3ccccc23)cc(OC)c1OC	-26	-9	-3	-14
CCOc1ncccc1C(=O)NC1CCCc2ccccc21 (configuration not stated)	32*	15	15	26
COc1ccc(CN(C(=O)C2Cc3ccccc3O2)C2CC2)cc1 (configuration not stated)	-8	15	4	0
Cc1ccc(Nc2cc(C)nc(N3CCN(C(=O)CC4CCCC4)CC3)n2)cc1	-3	x	-9	-11
Cc1ccc(NC(=O)Cn2cc(S(=O)(=O)N3CCCC3)ccc2=O)cc1	-11	52*	1	10
Cc1ccc(NC(=O)c2ccc3c(c2)N(S(C)(=O)=O)CC3)cc1	14	51*	0	50*
COC(=O)c1cc(NC(=O)/C=C/c2ccc(C(C)C)cc2)ccc1N1CCOCC1	-22	-17	-11	23
O=C1CC(=O)Nc2cc(S(=O)(=O)NCc3ccc(F)cc3)ccc2N1	4	1	4	5
CN1CCN(c2ccc3nnc(CCC(=O)NCC4CCN(Cc5ccc(F)cc5)CC4)n3n2)CC1	-15	x	-4	-9
COc1ccccc1N1CCN(CCNC(=O)Nc2cccc(C)c2C)CC1	12	-6	0	6
COc1ccc(NC(=O)C2C3C=CC4(O3)C2C(=O)N(Cc2ccccc2)C4C(=O)NC2CCCCC2)cc1 (configuration not stated)	40*	12	10	0
C[C@H]1[C@H](C)CCC23CC[C@]4(C)[C@@](C=CC5[C@@]6(C)CC[C@H](O)C(C)(C)[C@@H]6CC[C@]54C)(OC2=O)[C@H]13 (some centres not stated)	56*	50*	32*	38*
CCC(=O)Nc1ccc(-n2cnc(C(=O)NC3CCCC3)c2)nc1	32*	10	6	6
COCCN1C[C@H]2CN(C)c3ccccc3[C@@H]2N(C(=O)C2CCC2)CCC1=O	-49	-9	-4	-10
O=C(Nc1ccc(-c2cn3ccsc3n2)cc1)c1ccccc1Br	37*	17	13	17
CC1(C(=O)NC2CCCC2)Cn2c(nc3ccccc32)C(=O)N1CCc1ccccc1 (configuration not stated)	36*	9	3	2
Cc1cc(-c2ncc(C)[nH]2)nc(CC2CCN(C(=O)C(C)C)CC2)n1	24	10	10	8
CCn1nccc1C1CCCN1S(=O)(=O)c1cccc(Cl)c1 (configuration not stated)	0	-10	-1	0
SMILES	USP30 block	USP17 block	OTUD3 inh	USP28 block
O=C(NCCCc1nc2ccccc2n1Cc1c(Cl)cccc1Cl)c1ccco1	11	74*	28	47*
O=C1CC(C(=O)Nc2cccc(Cl)c2)c2ccc(F)cc2N1 (configuration not stated)	-5	-5	-8	15
COc1cccc(-c2cc(C(=O)Nc3ccccc3)[nH]n2)c1	35*	39*	10	22
COc1ccc(S(=O)(=O)N(C)C)cc1NC(=O)COC(=O)c1ccccc1	14	43*	-4	15
CCOC(=O)c1ccc2nc(N3C(=O)c4oc5ccccc5c(=O)c4C3c3ccco3)sc2c1 (configuration not stated)	-27	-6	-8	-9
c1cncc(CNc2ncnc3c2sc2nc(N4CCOCC4)c4c(c23)CCC4)c1	17	32*	-3	1
CC1=N[C@@]2(CC[C@@H]3CN(S(C)(=O)=O)C[C@@H]32)C(=O)N1CC1CC1	11	7	9	7
COc1ccc(NC(=O)Cn2c(=O)n(C3CCCC3)c(=O)c3cc(OC)c(OC)cc32)cc1OC	17	39*	24	14
CCc1nnc2ccc(-c3noc(COc4cccc(C)c4)n3)cn12	-4	x	-2	24
CCn1c(COc2ccc3c(c2)OCO3)nnc1SCc1ccc([N+](=O)[O-])cc1	16	-1	8	16
